# Experimental data published in PubChem BioAssay AID1159580 (chemical genetic matrix, 2015).
# Several values for one entry are separate records, joined by “and”; a condition that tells them apart may be missing. Equal values may be shown once. Hit rate of the full screen: of about 5,500 compounds, about 2,000 (36%) were called active. Roughly 18% stayed inconclusive and do not appear here. Rule as the data show it: active = normalized growth mostly below about 0.91 (no sharp cut-off); inconclusive = no clear call, values can overlap the other calls; inactive = mostly above about 0.92. Some of the results follow. Some compounds were tested as several samples or in several runs, with calls that do not always agree.
# Experiment: chemical genetic growth profiling, strain panel (AID 1159580);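 also: tested at 20 µM; growth read once vehicle control cultures reached saturation at 30 °C; 1 = growth at the plate median or of vehicle wells; lower values mean less growth of the strain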
# Details: S. cerevisiae deletion strains, growth OD
compound,measurement,setting,value
Fc1ccc(C(c2ccc(F)cc2)N2CCN(C/C=C/c3ccccc3)CC2)cc1,normalized growth,"locus YAL013W, strain DEP1, stronger effect = lower value",0.996 (inactive) and 0.961 (inactive)
same,normalized growth,"locus YAL021C, strain ccr4, stronger effect = lower value",0.625 (active)
same,normalized growth,"locus YAL026C, strain drs2, stronger effect = lower value",0.0836 (active)
same,normalized growth,"locus YAL030W, strain snc1, stronger effect = lower value",0.293 (active)
same,normalized growth,"locus YAL040C, strain CLN3, stronger effect = lower value",1.02 (inactive)
same,normalized growth,"locus YBL061C, strain skt5, stronger effect = lower value",0.214 (active)
same,normalized growth,"locus YBR009C, strain hhf1, stronger effect = lower value",0.263 (active)
same,normalized growth,"locus YBR021W, strain FUR4, stronger effect = lower value",0.978 (inactive)
same,normalized growth,"locus YBR023C, strain chs3, stronger effect = lower value",0.22 (active)
same,normalized growth,"locus YBR171W, strain sec66, stronger effect = lower value",0.662 (active)
same,normalized growth,"locus YBR229C, strain ROT2, stronger effect = lower value",0.989 (inactive)
same,normalized growth,"locus YBR231C, strain swc5, stronger effect = lower value",0.147 (active)
same,normalized growth,"locus YBR279W, strain paf1, stronger effect = lower value",0.488 (active)
same,normalized growth,"locus YCL011C, strain gbp2, stronger effect = lower value",0.221 (active)
same,normalized growth,"locus YCL016C, strain dcc1, stronger effect = lower value",0.234 (active)
same,normalized growth,"locus YCL029C, strain bik1, stronger effect = lower value",0.945 (inactive)
same,normalized growth,"locus YCL061C, strain MRC1 (second series), stronger effect = lower value",0.96 (inactive)
same,normalized growth,"locus YCL069W, strain vba3, stronger effect = lower value",0.18 (active)
same,normalized growth,"locus YCR088W, strain abp1, stronger effect = lower value",0.374 (active)
same,normalized growth,"locus YDL005C, strain med2, stronger effect = lower value",0.263 (active)
same,normalized growth,"locus YDL035C, strain GPR1, stronger effect = lower value",0.976 (inactive)
same,normalized growth,"locus YDL040C, strain nat1, stronger effect = lower value",0.666 (active)
same,normalized growth,"locus YDL074C, strain BRE1, stronger effect = lower value",0.904 (inactive)
same,normalized growth,"locus YDL101C, strain DUN1, stronger effect = lower value",0.973 (inactive)
same,normalized growth,"locus YDL134C, strain PPH21, stronger effect = lower value",0.993 (inactive)
same,normalized growth,"locus YDL185W, strain tfp1, stronger effect = lower value",0.966 (inactive)
same,normalized growth,"locus YDL192W, strain arf1, stronger effect = lower value",0.973 (inactive)
same,normalized growth,"locus YDR001C, strain nth1, stronger effect = lower value",0.442 (active)
same,normalized growth,"locus YDR069C, strain doa4, stronger effect = lower value",0.479 (active)
same,normalized growth,"locus YDR101C, strain arx1, stronger effect = lower value",0.967 (inactive)
same,normalized growth,"locus YDR137W, strain rgp1, stronger effect = lower value",1.01 (inactive)
same,normalized growth,"locus YDR150W, strain NUM1, stronger effect = lower value",0.985 (inactive) and 0.925 (active)
same,normalized growth,"locus YDR159W, strain sac3, stronger effect = lower value",0.15 (active)
same,normalized growth,"locus YDR162C, strain NBP2, stronger effect = lower value",0.966 (inactive)
same,normalized growth,"locus YDR195W, strain ref2",1.05 (inactive)
same,normalized growth,"locus YDR297W, strain sur2, stronger effect = lower value",0.322 (active)
same,normalized growth,"locus YDR318W, strain mcm21, stronger effect = lower value",0.951 (inactive)
same,normalized growth,"locus YDR334W, strain swr1, stronger effect = lower value",0.208 (active)
same,normalized growth,"locus YDR335W, strain msn5, stronger effect = lower value",0.368 (active)
same,normalized growth,"locus YDR363W, strain ESC2, stronger effect = lower value",0.922 (inactive)
same,normalized growth,"locus YDR388W, stronger effect = lower value",0.88 (active)
same,normalized growth,"locus YDR392W, strain spt3, stronger effect = lower value",0.104 (active)
same,normalized growth,"locus YDR502C, strain sam2, stronger effect = lower value",0.988 (inactive)
same,normalized growth,"locus YEL003W, strain gim4, stronger effect = lower value",0.326 (active)
same,normalized growth,"locus YEL037C, strain rad23, stronger effect = lower value",0.215 (active)
same,normalized growth,"locus YEL061C, strain CIN8 (second series), stronger effect = lower value",0.229 (active)
same,normalized growth,"locus YEL061C, strain CIN8, stronger effect = lower value",0.991 (inactive)
same,normalized growth,"locus YER015W, strain faa2, stronger effect = lower value",0.346 (active)
same,normalized growth,"locus YER016W, strain bim1, stronger effect = lower value",0.715 (active)
same,normalized growth,"locus YER110C, stronger effect = lower value",0.974 (inactive)
same,normalized growth,"locus YER111C, strain swi4, stronger effect = lower value",0.663 (active)
same,normalized growth,"locus YER155C, strain BEM2 (second series), stronger effect = lower value",0.736 (active)
same,normalized growth,"locus YER155C, strain BEM2, stronger effect = lower value",1.01 (inactive)
same,normalized growth,"locus YER167W, strain BCK2, stronger effect = lower value",1.01 (inactive)
same,normalized growth,"locus YFR010W, strain ubp6, stronger effect = lower value",0.297 (active)
same,normalized growth,"locus YGL078C, strain dbp3, stronger effect = lower value",0.994 (inactive)
same,normalized growth,"locus YGL086W, strain mad1, stronger effect = lower value",0.999 (inactive)
same,normalized growth,"locus YGL167C, strain pmr1, stronger effect = lower value",1.01 (inactive)
same,normalized growth,"locus YGL173C, strain kem1, stronger effect = lower value",0.794 (active)
same,normalized growth,"locus YGL227W, strain vid30, stronger effect = lower value",0.243 (active)
same,normalized growth,"locus YGL240W, strain doc1, stronger effect = lower value",0.819 (active)
same,normalized growth,"locus YGL248W, strain PDE1, stronger effect = lower value",0.99 (inactive)
same,normalized growth,"locus YGL253W, strain hxk2, stronger effect = lower value",0.0972 (active)
same,normalized growth,"locus YGR078C, strain PAC10, stronger effect = lower value",0.976 (inactive)
same,normalized growth,"locus YGR135W, strain pre9, stronger effect = lower value",0.942 (inactive)
same,normalized growth,"locus YGR229C, strain SMI1, stronger effect = lower value",0.919 (inactive) and 0.24 (active)
same,normalized growth,"locus YGR252W, strain gcn5, stronger effect = lower value",1.07 (inactive)
same,normalized growth,"locus YHR013C, strain ard1, stronger effect = lower value",0.149 (active)
same,normalized growth,"locus YHR027C, strain rpn1, stronger effect = lower value",0.556 (active)
same,normalized growth,"locus YHR030C, strain SLT2, stronger effect = lower value",0.994 (inactive) and 0.988 (inactive)
same,normalized growth,"locus YHR079C, strain IRE1 (second series), stronger effect = lower value",0.972 (inactive)
same,normalized growth,"locus YHR079C, strain IRE1, stronger effect = lower value",0.991 (inactive)
same,normalized growth,"locus YHR094C, strain hxt1, stronger effect = lower value",0.977 (inactive)
same,normalized growth,"locus YHR129C, strain ARP1, stronger effect = lower value",0.992 (inactive)
same,normalized growth,"locus YHR142W, strain chs7, stronger effect = lower value",0.127 (active)
same,normalized growth,"locus YHR200W, strain rpn10, stronger effect = lower value",0.973 (inactive)
same,normalized growth,"locus YIL066C, strain RNR3, stronger effect = lower value",0.965 (inactive)
same,normalized growth,"locus YIL073C, strain SPO22, stronger effect = lower value",1.52 [resistant] (active)
same,normalized growth,"locus YIL125W, strain kgd1, stronger effect = lower value",0.986 (inactive)
same,normalized growth,"locus YIR030C, strain dcg1, stronger effect = lower value",0.98 (inactive)
same,normalized growth,"locus YJL092W, strain hpr5, stronger effect = lower value",0.282 (active)
same,normalized growth,"locus YJL095W, strain BCK1 (second series), stronger effect = lower value",0.0776 (active)
same,normalized growth,"locus YJL095W, strain BCK1, stronger effect = lower value",0.918 (inactive) and 0.981 (inactive)
same,normalized growth,"locus YJL115W, strain asf1, stronger effect = lower value",0.435 (active)
same,normalized growth,"locus YJL129C, strain trk1, stronger effect = lower value",0.215 (active)
same,normalized growth,"locus YJL134W, strain LCB3, stronger effect = lower value",0.983 (inactive)
same,normalized growth,"locus YJL154C, strain vps35, stronger effect = lower value",0.686 (active)
same,normalized growth,"locus YJL164C, strain tpk1, stronger effect = lower value",0.176 (active)
same,normalized growth,"locus YJL166W, strain qcr8, stronger effect = lower value",0.19 (active)
same,normalized growth,"locus YJL168C, strain set2, stronger effect = lower value",0.977 (inactive)
same,normalized growth,"locus YJL187C, strain SWE1 (second series), stronger effect = lower value",0.946 (inactive)
same,normalized growth,"locus YJL187C, strain SWE1, stronger effect = lower value",0.231 (active)
same,normalized growth,"locus YJR043C, strain POL32, stronger effect = lower value",0.983 (inactive)
same,normalized growth,"locus YJR066W, strain TOR1, stronger effect = lower value",0.928 (inactive)
